From PubChem
TDP43 rescue: inhibitors of TDP-43 toxicity in yeast; TDP-43 expressing yeast growth rescue, BacTiter-Glo, 24 h; Potency, µM (highest dose often 46.1 µM), usual class: activators; 410,000 tested, 1.8% active; AID 652104; note: nearly all actives have a fitted effect of over 50% in size
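Cell-based yeast growth screen: TDP-43 expression induced in galactose, inoculum OD600=0.02 after raffinose pregrowth to mid-log. Read-out BacTiter-Glo luminescence at 24 hr, 30 deg C; inhibition of toxicity seen as signal increase.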
Abeta rescue: restores growth of yeast expressing A-beta42 peptide; yeast expressing A-beta42, growth rescue, OD600, 48 h; response scale: 0% DMSO, 100% iron-clioquinol control; Potency, µM (top dose mostly 46.1 µM), most hits filed as activators; 410,000 tested, 0.063% active; note: nearly all actives have a fitted effect of over 55% in size
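Yeast growth medium received pinned compounds, then yeast cells expressing toxic A-beta were added; plates incubated at 30 C for 48 hr. Growth read as absorbance at 600 nm, normalized to DMSO and equimolar FeCl3 plus clioquinol controls.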
aSyn yeast inh: alpha-synuclein toxicity inhibition in yeast | Yeast expressing alpha-synuclein, growth rescue, BacTiter-Glo, 24 h | 370,000 tested, 0.14% active | AID 652106 | Potency, µM (doses to about 46.1 µM), hits mostly activators; note: nearly all actives have a fitted effect of over 65% in size
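Galactose-induced alpha-syn yeast (OD600=0.02, raffinose-pregrown) + pinned cpd, 24 hr, 30 deg C; growth by BacTiter-Glo luminescence. Growth restoration scores as activation.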
FUS suppressor: rescues growth of FUS-expressing yeast | Potency, µM (series often up to 76.6 µM), usual class: activators | 390,000 tested, 0.24% active | S. cerevisiae FUS-expressing, growth rescue, OD600, 24 h; note: nearly all actives have a fitted effect of over 55% in size
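Read-out: OD at 600 nm after 24hr at 30C, reporting rescue of FUS-induced yeast toxicity. Cells at OD 0.005 in galactose (2%) minimal medium; compounds tested in a dilution series; CP55940 titration from 92uM final as control.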
Hits are given with their value; – = inactive; ? = inconclusive; · = no result given; [ ] = another dose, or the depositor's remark. In the library only some 2.1% were active in any assay of this set; here they are far more common. Calls come from the whole dose curve; as a rule, active = well fitted curve in the direction sought with a large enough effect; inconclusive = small, poorly fitted or top-dose-only effect, or another doubt; inactive = no such curve, though single readings can be large; an effect the other way counts as inactive or inconclusive.

SMILES	TDP43 rescue	Abeta rescue	aSyn yeast inh	FUS suppressor
Cc1cc(Nc2ncc(Cl)cc2Cl)n(-c2ccccc2)n1	7.1µM	–	–	–
CN=C(Nc1cc(Cl)ccc1Cl)SC1CC(=O)N(c2ccc(C(=O)OC)cc2)C1=O (configuration not stated)	25µM	?	?	?
Cc1cc(Nc2ncc(Cl)cc2Cl)n(-c2ccccn2)n1	–	–	–	–
COc1ccc(NC(=O)Nc2nnc(N3CCCC3)s2)cc1	–[9.22 µM]	–	·	–
Cc1ccc(CN2C(=O)CN(C3CCC(C)CC3)C(=O)C2c2ccc(F)cc2)cc1 (configuration not stated)	–	–	·	–
CSc1ccc(-c2cc3c(c4c2ccn4C)C2CCC3O2)cc1 (configuration not stated)	25µM	–	?	–
Cc1cccc(Nc2nnc(SCC(=O)Nc3ccccc3[N+](=O)[O-])s2)c1C	12.6µM	–	–	·
Cc1ccccc1-c1cc2nc(NCc3ccccc3)n(C)c(=O)c2s1	?	–	?	28µM
CCOC(=O)N1CCN(S(=O)(=O)c2ccc(OC)c3ccccc23)CC1	13µM	?	–	–
CCOc1ccc(NC(=O)CN2C(=O)C(c3ccc(Cl)cc3)=NC2(C)C)cc1	–	–	·	–
O=C1NC[C@@H](c2ccccc2)OC(=O)[C@@H](Cc2ccc(F)cc2)CC/C=C/C[C@H]1CC(=O)N(CCO)Cc1ccccc1	–	–	–	25.1µM
CN(C)c1ccc(/C=N\NC(=S)SCN2C(=O)C3CCC(C)(C2=O)C3(C)C)cc1 (configuration not stated)	13µM	?	–	–
COc1ccc(-c2nnc(-c3ccc(N(C)C)cc3)o2)cc1	–	–	–	?
Cc1ccc(N2CC(NC(=O)CCc3ccccc3)CC2=O)cc1 (configuration not stated)	–	–	·	–
O=C1CCCCC1C(Nc1ccc(Br)cc1)c1ccccc1 (configuration not stated)	12.6µM	–	–	–
O=C(Nc1nccs1)c1ccc(COc2ccccc2Cl)o1	7.08µM	–	–	–
O=C1SC(Nc2ccc(Cl)cc2)C(=O)N1Cc1ccccc1 (configuration not stated)	?	?	·	–
Cc1cc2cc3c(cc2nc1SCC(=O)N1CCCC1)OCCO3	18µM	–	–	–
O=S(=O)(c1ccccc1Br)N1CCN(c2ncccn2)CC1	12.6µM	–	?	–
COc1cccc(C(=O)Nc2ccc(C(=O)OCc3cc(=O)n4nc(C5CC5)sc4n3)cc2)c1	–	–	·	–
Cc1ccc(NC(=O)CCS(=O)(=O)c2ccccc2)cc1C	·	·	·	–
CSc1ccc(-c2cc3c(c4c2ccn4C)C2CCC3C2)cc1 (configuration not stated)	–	–	–	–
CC(=O)N1CCN(C(=O)c2ccc(-n3c(C)ccc3C)cc2)CC1	–	–	–	·
COc1ccc(-c2nc(CSCC(=O)NCc3ccccc3Cl)c(C)o2)cc1OC	25µM	–	·	–
CC1CCN(c2nc3ccc(C(=O)NCc4ccc(Cl)cc4)cc3s2)CC1	–	–	·	–
SMILES	TDP43 rescue	Abeta rescue	aSyn yeast inh	FUS suppressor
CCCC1CCC2(CC1)CCC2OC(=O)Nc1ccccc1OC (configuration not stated)	·	·	·	–
CC(=O)NC(c1ccccc1)c1nc(-c2ccc(C)c(C)c2)cs1 (configuration not stated)	20µM	–	–	–
COc1ccccc1CNc1nc(Oc2cccc(F)c2)c2sccc2n1	35µM	–	–	?
Cc1ccc(N2CCN(C(=O)c3ccccc3F)CC2)c(C)c1	?	–	–	–
CCC(C)N=Cc1c(NCc2ccco2)nc2c(C)cccn2c1=O (configuration not stated)	17.8µM	–	–	–
COc1ccc(C2=Nn3c(nnc3-c3ccccc3Cl)SC2)cc1OCC1CC1	·	–	·	–
c1ccc2c(c1)OCCOCCOc1ccccc1OCCOCCO2	11.2µM	–	–	–
O=C1CN(CCN2CC(=O)NC(=O)C2)CC(=O)N1	·	·	–	·
O=C1NC[C@H](c2ccccc2)OC(=O)[C@H](Cc2ccc(F)cc2)CC/C=C/C[C@@H]1CC(=O)N(CCO)Cc1ccccc1	–	–	–	?
COC(=O)C(C)NC(=S)N1CCN(c2c(F)cc3c(=O)c(C(=O)O)cn(C4CC4)c3c2OC)CC1C (configuration not stated)	?	–	–	32µM
Cc1nc2ccc(NC(=O)Cc3cccc(F)c3)cc2s1	–	–	–	–
OCCCn1c(C2CCCN2c2nc(-c3ccc(F)cc3)cs2)nc2cc(Cl)c(Cl)cc21 (configuration not stated)	–	–	–	35µM
O=C(CSC1=Nc2ccccc2N=C(c2ccc(F)cc2)C1)Nc1ccc(Cl)cc1	–	–	·	–
COC(=O)CCC(=O)Nc1sc(Cc2ccccc2)c(C)c1C(N)=O	–[0.397 µM]	–	–	–
COc1ccccc1CNC(=O)COc1ccc(C)cc1	11µM	–	–	–
CCN1C(=O)[C@H]2[C@@H](c3ccc(-c4ccc(C(C)=O)cc4)c(OC)c3)N3CCCC[C@@]3(C(=O)OC)[C@H]2C1=O	14.1µM	–	?	?
O=C(c1ccc2c(c1)OCO2)N1CCN(S(=O)(=O)c2ccccc2)CC1	–	–	–	·
NC(=NC(=O)c1ccc(Cl)cc1)N1N=CCC1c1ccccc1 (configuration not stated)	?	–	–	–
Cc1ccc(SCCC(=O)Nc2ccccc2Br)cc1	–	–	–	–
Cc1cccc2c1nc(-c1ccccc1)n1cnnc21	14µM	–	–	–
O=C(N/N=C1/C(=O)c2cccc3cccc1c23)c1ccc(Cl)cc1	18µM	?	?	–
O=C(CCO)c1ccc(O)cc1	–	–	–	–
COc1cc2[nH]c(C(=O)N3CCN(c4ccccc4F)CC3)cc2c(OC)c1OC	35µM	–	–	–
COc1ccc(NC(=O)c2csc3c2CCCC3)cc1	–	–	–	–
CCCOC(=O)c1ccc(NC(=O)c2cc(OC)c(OC)c(OC)c2Br)cc1	13µM	–	–	–
SMILES	TDP43 rescue	Abeta rescue	aSyn yeast inh	FUS suppressor
COc1ccc(-c2ccc(=O)n(Cc3cccc([N+](=O)[O-])c3)n2)cc1	18µM	·	–	–
O=C(CSc1nc2ccccc2n1Cc1cccc(F)c1)NCc1ccccc1	22µM	–	·	–
CN(C)c1ccc(/C=C/c2ncnc3ccccc23)cc1	·	·	–	·
O=C(c1c[nH]c(C(=O)N2CCN(c3ccccc3F)CC2)c1)c1cccc(Cl)c1Cl	25µM	3.2µM	?	–
O=C1c2nc3ccccn3c2C(=O)N1Cc1ccccc1	–	–	–	–
O=C(Nc1ccc(F)c(Cl)c1)C1CCCC1	–	–	–	–
CC(Oc1ccccc1)c1ccnn1S(=O)(=O)c1ccccc1 (configuration not stated)	–	–	–	–
CCNC(=S)Nc1ccc(N2CCCCC2)cc1	–	–	–	–
CSc1nc(-c2ccccc2F)c(C#N)c(=O)n1C	20µM	–	–	–
Cc1cc(C)c(S(=O)(=O)N2CCN(C(=O)c3ccc4c(c3)OCO4)CC2)c(C)c1	16µM	–	–	–
